PubChem BioAssay (Tox21)
Inconclusive results are not listed. Where a call stands in place of a potency, no number is given. The source made the active and inactive calls. Calls come from the whole dose curve.

Assay: p53 small molecule agonists, cell-based qHTS assay with human liver microsomes (AID 1963577);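 note: p53 response element beta-lactamase reporter cells with liver microsomes plus NADPH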
Settings: HCT-116 p53RE-bla with human liver microsomes, ratio, 16 h; series mostly up to 66 µM
Summary of the method: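 p53RE-bla cells, 4,000/well, compound added after 5 h, with human liver microsomes 0.5 mg/mL and NADPH 0.5 mg/mL final; 16 h at 37 C, then LiveBLAzer 2 h RT, fluorescence.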

Which Potency does the source give for `O=C1Cc2cc(CCN3CCN(c4nsc5ccccc45)CC3)c(Cl)cc2N1` here?
The Potency was “inactive”.

With `COc1ccccc1OCCNCC(O)COc1cccc2[nH]c3ccccc3c12` (stereo not given) as the compound, how does the Potency read?
The Potency was “inactive”.

With `O=c1cc(-c2ccc(O)cc2)oc2cc(O)cc(O)c12` as the compound, how does the Potency read?
The Potency was “inactive”.

For `CCCCCCCC/C=C/CCCCCCCC1=NCCN1CCO`, which Potency is on record?
The Potency was “inactive”.

With `CC1=NN(c2cc(Cl)c(S(=O)(=O)O)cc2Cl)C(=O)C1N=Nc1ccc(S(=O)(=O)O)cc1` (stereo not given) as the compound, how does the Potency read?
The Potency was “inactive”.

Which Potency does the source give for `CN(C)CC/C=C1\c2ccccc2Sc2ccc(Cl)cc21` here?
The Potency was “inactive”.

For `C(=C(c1ccccc1)c1ccccc1)c1ccccc1`, which Potency is on record?
The Potency was “inactive”.

With `NC(=O)C1(N2CCCCC2)CCN(CCCN2c3ccccc3CCc3ccc(Cl)cc32)CC1` as the compound, how does the Potency read?
The Potency was “inactive”.

With `O=C1c2ccccc2C(=O)c2c(O)c(O)cc(O)c21` as the compound, how does the Potency read?
The Potency was “inactive”.

With `CCCCCCCCNC(C)C(O)c1ccc(SC(C)C)cc1` (stereo not given) as the compound, how does the Potency read?
Its Potency is “inactive”.

For `CN1CCCC(CC2c3ccccc3Sc3ccccc32)C1` (stereo not given), which Potency is on record?
Its Potency is “inactive”.

Which Potency does the source give for `CCOc1ccc2nc3cc(N)ccc3c(N)c2c1` here?
The Potency was “inactive”.

With `CC1=NN(c2ccc(S(=O)(=O)O)cc2)C(=O)C1N=Nc1ccccc1` (stereo not given) as the compound, how does the Potency read?
The Potency was “inactive”.

For `Nc1ccc(N)c2c1C(=O)c1ccccc1C2=O`, which Potency is on record?
The Potency was “inactive”.

For `CNCC[C@@H](Oc1ccccc1C)c1ccccc1`, which Potency is on record?
The Potency was “inactive”.

For `COc1cc([N+](=O)[O-])ccc1N`, which Potency is on record?
The Potency was “inactive”.

With `Cc1c(C(=O)NN2CCCCC2)nn(-c2ccc(Cl)cc2Cl)c1-c1ccc(Cl)cc1` as the compound, how does the Potency read?
Its Potency is “inactive”.

For `CSc1ccc(/C=C2/C(C)=C(CC(=O)O)c3cc(F)ccc32)cc1`, which Potency is on record?
Its Potency is “inactive”.

Which Potency does the source give for `CC(C)C(OC(=O)c1ccccc1)C(C)(C)COC(=O)c1ccccc1` (stereo not given) here?
Its Potency is “inactive”.

For `CN(C)C(=O)NC1(c2ccccc2)CCN(CCC[C@]2(c3ccc(Cl)c(Cl)c3)CCCN(C(=O)c3ccccc3)C2)CC1`, which activation is on record?
The activation was 8.31% [at 13.5 µM] (inactive).
